Of roughly 7,900 targets only a part is listed; those with a hit were picked by preference. About 0.6% of all pairs of compound and target were hits.
Target: AAK1 (UniProt Q2M2I8)
Assay: log2 fold change, soluble protein after heating vs DMSO (PISA); higher = thermal stabilisation; K562 cells, 10 uM, 30 min; active = over 0.2 and 3.5 SD of the protein, either way, in both replicates (recomputed)
Outline: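 K562 cells at 2×10^6 cells/mL were treated for 30 min with 10 μM compound, and aliquots were heated for 3 min over 48°C-58°C before pooling. Extraction used PBS with 0.5% NP-40 at 4°C, and soluble protein was the supernatant after 21,000xg for 90 min, measured by TMTpro 16plex LC-MS/MS with channel sums equalised. Thermal stability values, relative to control samples and from duplicates, are log2 fold changes.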

AAK1, sequence (Q2M2I8 whole entry, looked up): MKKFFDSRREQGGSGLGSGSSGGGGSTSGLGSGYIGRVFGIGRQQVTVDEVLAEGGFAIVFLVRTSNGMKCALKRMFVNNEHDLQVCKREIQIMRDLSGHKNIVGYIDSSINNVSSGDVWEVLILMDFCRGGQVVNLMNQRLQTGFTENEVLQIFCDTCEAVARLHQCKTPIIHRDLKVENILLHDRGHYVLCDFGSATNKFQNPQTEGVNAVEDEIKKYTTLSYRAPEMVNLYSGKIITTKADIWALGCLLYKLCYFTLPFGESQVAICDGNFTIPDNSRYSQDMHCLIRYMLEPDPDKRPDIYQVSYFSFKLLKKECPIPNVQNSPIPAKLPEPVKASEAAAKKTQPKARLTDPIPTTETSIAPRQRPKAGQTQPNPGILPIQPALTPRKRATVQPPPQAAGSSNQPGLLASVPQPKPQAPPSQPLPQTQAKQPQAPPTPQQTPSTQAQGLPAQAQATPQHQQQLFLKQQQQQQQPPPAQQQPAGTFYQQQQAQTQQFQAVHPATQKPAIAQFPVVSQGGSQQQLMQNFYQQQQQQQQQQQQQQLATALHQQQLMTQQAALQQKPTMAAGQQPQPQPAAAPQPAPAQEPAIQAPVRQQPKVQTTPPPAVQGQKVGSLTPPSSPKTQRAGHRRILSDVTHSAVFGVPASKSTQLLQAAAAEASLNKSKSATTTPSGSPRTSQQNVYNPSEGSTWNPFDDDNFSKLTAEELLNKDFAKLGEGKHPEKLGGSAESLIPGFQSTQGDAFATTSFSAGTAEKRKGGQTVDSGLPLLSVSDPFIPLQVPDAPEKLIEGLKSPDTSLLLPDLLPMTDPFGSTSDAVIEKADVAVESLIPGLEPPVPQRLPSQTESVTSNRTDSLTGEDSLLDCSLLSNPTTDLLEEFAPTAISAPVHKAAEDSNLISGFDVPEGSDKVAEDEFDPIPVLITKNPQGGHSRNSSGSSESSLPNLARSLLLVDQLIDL

log2 fold change, inactive:
NC(=O)c1ccc2nc(-c3ccc(Oc4ccc(Cl)cc4)cc3)[nH]c2c1 0.005
FC(F)(F)c1ccc(/C=C/c2nc(COc3ccc(CCCCn4ccnn4)cc3)co2)cc1 [mubritinib] -0.066
COc1cc2nc(-c3cc(F)ccc3O)nc(N[C@@H]3CNC[C@H]3C(C)(C)O)c2cc1OC 0.024
Cn1c2cc(S(C)=O)sc2c2cnn(Cc3cccc(N)c3)c(=O)c21 (stereo unspecified) -0.108
Oc1cc(-c2nc(-c3ccccc3)[nH]c2-c2ccncc2)ccc1Cl 0.073
CS(=O)(=O)CCNCc1ccc(-c2ccc3ncnc(Nc4ccc(OCc5cccc(F)c5)c(Cl)c4)c3c2)o1 [lapatinib] 0.038
CC1=C(C(=O)Nc2cc3cn[nH]c3cc2F)C(c2ccc(C(F)(F)F)cc2)CC(=O)N1 (stereo unspecified) -0.055
COC(=O)[C@H](CCSC)NC(=O)c1ccc(NC[C@@H](N)CS)cc1-c1ccccc1 -0.044
CC(C)c1cnn2c(NCc3ccccc3)cc(NCCCCCCN)nc12 -0.043
CO[C@H]1C[C@@H]2CC[C@@H](C)[C@@](O)(O2)C(=O)C(=O)N2CCCC[C@H]2C(=O)O[C@H]([C@H](C)C[C@@H]2CC[C@H](n3cnnn3)[C@H](OC)C2)CC(=O)[C@H](C)/C=C(\C)[C@@H](O)[C@@H](OC)C(=O)[C@H](C)C[C@H](C)/C=C/C=C/C=C/1C [zotarolimus] -0.004
CC[C@@H]1C(=O)N(C)c2cnc(Nc3ccc(C(=O)N[C@H]4CC[C@H](N5CCN(CC6CC6)CC5)CC4)cc3OC)nc2N1C(C)C [volasertib] 0.121
Cn1cncc1[C@@](N)(c1ccc(Cl)cc1)c1ccc2c(c1)c(-c1cccc(Cl)c1)cc(=O)n2C [tipifarnib] -0.057
CCn1c(C(=O)N(C2CC2)C2CC2)cc2c3c(ncn3C)c(Nc3cc(C)n(C)n3)nc21 0.019
CS(=O)(=O)c1ccc(-c2cnc(N)c(C(=O)Nc3ccccc3)n2)cc1 0.043
O=C(Nc1cccc(Nc2ncc(Br)c(NCCc3cnc[nH]3)n2)c1)N1CCCC1 0.265
CN1CCC(CNc2ccc3ncc(-c4cccc(OC(F)(F)F)c4)n3n2)CC1 0.27
Cc1ccc(Sc2cncc3sc(C(N)=O)cc23)cc1 0.032
CCCS(=O)(=O)Nc1ccc(F)c(C(=O)c2c[nH]c3ncc(Cl)cc23)c1F -0.028
Fc1ccc(Cl)cc1-c1nc(Nc2ccncc2)c2nccnc2n1 0.019
CC[C@H](C)n1cc(C)c2c(C(=O)NCc3c(C)cc(C)[nH]c3=O)cc(-c3ccc(N4CCNCC4)nc3)cc21 -0.013
CC[C@H](C)[C@H](NC(=O)[C@H]([C@@H](C)CC)N(C)C(C)=O)C(=O)N[C@H](C(=O)N[C@@H](CC(C)C)C(=O)[C@@]1(C)CO1)[C@@H](C)O [epoxomicin] 0.031
Cc1cc(Nc2cc(CN3CCOCC3)c3nc(C)c(Cc4ccc(Cl)cc4F)n3n2)n[nH]1 [gandotinib] 0.091
CC(C)C[C@@H](C=O)NC(=O)[C@H](CC(C)C)NC(=O)[C@H](CC(C)C)NC(=O)OCc1ccccc1 -0.061
Cc1ccc(-n2nc(C(C)(C)C)cc2NC(=O)Nc2ccc(OCCN3CCOCC3)c3ccccc23)cc1 [doramapimod] -0.095
NC(=O)c1cnc(N[C@@H]2CCCC[C@@H]2N)nc1Nc1cccc(-n2nccn2)c1 0.055
O=C1c2ccccc2-c2n[nH]c3cccc1c23 0.319
Cc1ncc(-c2ccnc(Nc3ccc(S(C)(=O)=O)cc3)n2)n1C(C)C 0.219
O=C(Nc1nc2ccccc2n1CCN1CCOCC1)c1cccc([N+](=O)[O-])c1 [IRAK-1-4 Inhibitor I] -0.085
NC1(Cc2ccc(Cl)cc2)CCN(c2ncnc3[nH]ccc23)CC1 -0.085
CC(=O)c1cnc2ccc(-c3cc(Cl)c(O)c(Cl)c3)nc2c1N[C@H]1CC[C@H](CN(C)C)CC1 0.366

log2 fold change, active:
C[C@@H](N)c1ccc(C(=O)Nc2ccnc3[nH]ccc23)cc1 0.412
